GPR151 ag: activates the human receptor GPR151 | activation, % at 11.2 µM | PathHunter beta-arrestin GPR151 cells, luminescence | Q8TDV0 | AID 1508602 | actives 1% (n = 650,000); in the data active = activation above about 4.9%;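 also: 0% = median of compound wells and 100% = cells with positive control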
TEAD-YAP block: TEAD-YAP interaction inhibition; HEK-TIYL cells, TEAD-Gal4/YAP UAS-luciferase luminescence; inhibition, % at 9.12 µM; actives 1.4% (n = 640,000); AID 1259422; in the data active = inhibition above about 32%;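 also: 0% = median of test compound wells and 100% = reference inhibitor wells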
FBW7 act: activators of human E3 ligase FBW7. Q969H0. AlphaScreen FBW7–phospho-cyclin E peptide binding, activator screen. normalized activity (activation), % at 26.1 µM. actives 0.13% (n = 650,000); in the data active = normalized activity above about 1.9%;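 also: purified mutant Fbw7 with reduced substrate affinity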
MITF inh: human MITF inhibition, primary screen; inhibition, % at 2.6 µM; AID 1259374; actives 0.91% (n = 650,000); AlphaScreen MITF homodimerization, bead proximity signal; in the data active = inhibition above about 50%;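 also: 0% = vehicle wells with protein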
Numbers without * were called inactive. Shown are actives, neighbours in structure and some others; about 3.5% of the full set was active somewhere.

SMILES	GPR151 ag	TEAD-YAP block	FBW7 act	MITF inh
Cc1cc2ncn(CC3CCN(C(=O)c4ccccc4Br)CC3)c2cc1C	-1	40*	0	37
COc1cccc(/C=N/NC(=O)c2cccc(Cn3cccn3)c2)c1O	-1	-3	0	11
COC(=O)CSc1cccc2cccnc12	0	-3	-1	-11
COc1ccc(OC)c(S(=O)(=O)c2cc(OC)ccc2OC)c1	0	-1	0	5
CCOC(=O)C/C(C)=N/c1ccnn1-c1ccccc1	-4	76*	0	2
CCOCCCNC(=O)/C(C#N)=C/c1cc(OC)c(O)c([N+](=O)[O-])c1	-1	48*	0	20
CCN(CC)c1nc(Nc2ccc3c(c2)OCO3)nc(Nc2ccncn2)n1	4	-25	4.0*	-10
COc1cc(NC(=O)c2cncc(-c3cccs3)c2)cc(OC)c1OC	0	39*	0	7
CCn1c(-c2cn(C)nc2C)n[nH]c1=S	0	4	0	23
O=C(Oc1ccccc1NC1=NS(=O)(=O)c2ccccc21)c1ccccc1Cl	2	60*	0	13
O=c1[nH]c(CCl)nc2sc(-c3ccccc3)cc12	-2	33*	0	5
COCC(=O)N(CC1CCCO1)c1nnc(C)s1 (stereo unspecified)	-4	34*	0	5
Cc1nc(C)n(-c2ccc(Nc3nccc(-c4cccc(-n5ccnn5)c4)n3)cc2)n1	4	44*	0	15
COc1ccccc1N1C(=S)NC(C)(C)C=C1C	0	6	0	-9
CC1CCCCC1NC(=O)/C(C#N)=C/c1cccs1 (stereo unspecified)	1	-30	0	-9
Cc1occc1C(=O)NC(c1ccccc1)c1ccccc1	-2	3	0	20
Cc1noc(C)c1CC(=O)N1CCCC(C(=O)Nc2cccc(-c3ccc(F)cc3)c2)C1 (stereo unspecified)	1	0	0	-10
Cn1c(=O)[nH]c(=O)c2c1nc(N)n2Cc1ccc(F)cc1	0	-8	0	-6
CCN1CCN(CC(=O)Nc2ccc(Cl)cc2)C(=O)C1=O	-2	7	1.9*	19
COc1ccc(OC)c(CN2CCSCC2)c1	3	-8	0	28
Cc1csc(NC(=O)C(Cc2c[nH]c3ccccc23)NC(=O)OC(C)(C)C)n1 (stereo unspecified)	-1	41*	0	12
COc1ccc(C2=CC(c3ccc(OC)c(OC)c3)n3ncnc3N2)cc1 (stereo unspecified)	-1	43*	0	12
COc1cccc(C(=O)/C=C/Nc2cc(Cl)ccc2OC)c1	-3	-34	0	12
COc1ccc2c(c1)C(C)CC(C)(C)N2C(=O)NC1CCCCC1 (stereo unspecified)	-1	-22	1	17
CCCCN1C(=O)c2cccc3c(N4CCCC4)ccc(c23)C1=O	1	-15	0	-7
SMILES	GPR151 ag	TEAD-YAP block	FBW7 act	MITF inh
CC(C)n1cnc2c(NCc3cccnc3)nc(-c3cccc(N)c3)nc21	0	28	0	-2
Cc1cc(-c2ccc(S(=O)(=O)N3c4ccccc4CC3C)cc2)on1 (stereo unspecified)	0	61*	0	3
CN1CCN(CCCOc2ccc(Cc3ccccc3)cc2)CC1	0	4	0	-4
CC(C)c1ccc2oc(-c3ccc(Cl)c(NC(=O)COc4ccc(Cl)cc4)c3)nc2c1	0	-6	0	-7
O=C(COc1ccc(S(=O)(=O)NC2CCCCC2)cc1)NC1CCCCCC1	1	35*	1	4
CC1(C)CC(=NNC(=O)c2n[nH]c3c2CCCC3)CC(C)(C)N1	-1	39*	0	11
CCC1=NN2C(=N)/C(=C/c3ccccc3OCCOc3ccc(Br)cc3)C(=O)N=C2S1	1	-9	0	-4
O=C(Oc1ccc(/C=C/c2ccncc2)cc1)c1ccco1	-5	35*	0	8
Cn1c2c(c(=O)n(C)c1=O)C(C(F)(F)F)(C(F)(F)F)N=C(c1ccc(Cl)cc1)N2	1	94*	0	-7
Cc1cncc2cccc(NC3CCCN(C(=O)C(O)c4ccc(Br)cc4)C3)c12 (stereo unspecified)	2	47*	0	2
COc1ccc2[nH]c3c(c2c1)CCOC31CCN(C(=O)C2CCC2C(=O)O)CC1 (stereo unspecified)	0	-11	0	10
O=C(CN1CCN(Cc2ccccc2)CC1)Nc1ccccc1	3	-5	1	1
Cc1ccc(S(=O)(=O)Nc2ccccc2C(=O)Nc2ccc([N+](=O)[O-])cc2)cc1	1	63*	0	19
CC(=O)c1c(C)[nH]c(C(=O)OCCCCN2C(=O)c3ccccc3C2=O)c1C	0	54*	0	-6
O=C(CNC(=O)c1ccccc1)OCc1ccc(C(=O)Oc2ccccc2)cc1	-1	9	0	10
COc1ccc2c(c1OC)C(=O)OC2Nc1cccc(NC(C)=O)c1 (stereo unspecified)	0	-2	1	9
CN(C)CCN(C(=O)c1ccc(Cl)s1)c1nc2cc3c(cc2s1)OCCO3	-1	-26	1	17
COc1ccc(CCNc2cc(C)nc(Nc3cccnc3)n2)cc1	1	2	0	6
O=C1CC(C(=O)Nc2cccc(Br)c2)C2(CCCCC2)O1 (stereo unspecified)	0	5	1	9
C=CCN(c1ccccc1)S(=O)(=O)c1ccc(F)c(C(=O)NCC(OC)OC)c1	1	3	0	8
CCn1c(SCc2cccnc2)nnc1-c1cc2ccccc2cc1O	0	44*	0	-2
O=C(Nc1noc2ncccc12)c1ccccc1F	-3	83*	0	-5
Cc1ccc2nc(-c3ccc(NC(=O)c4cc(I)ccc4Br)cc3)oc2c1	-1	-29	0	7
Cc1cc(O)ccc1C1CCCCC1	0	8	0	-1
NC1=NC(=O)/C(=C/c2cn[nH]c2-c2ccccc2)S1	0	-1	0	0
SMILES	GPR151 ag	TEAD-YAP block	FBW7 act	MITF inh
Cc1ccc(S(=O)(=O)n2cnc3cc(C)c(C)cc32)cc1C	1	39*	0	23
C=CCn1c(SCC(=O)Nc2ccc(F)cc2F)nnc1-c1ccccc1O	0	48*	0	-7
CCOc1ccccc1-c1cc(C(=O)N/N=C(/C)c2cccc(O)c2)[nH]n1	0	52*	1	9
COC(=O)c1ccc(NC(=O)COc2ccc3c(c2)CCCC3)cc1	2	1	0	-16
COc1ccc(C)cc1-n1c(C)cc(/C=C2/C(=N)N3C=CSC3=NC2=O)c1C	-1	51*	1	15
Cc1ccc2nc(-c3ccc(O)cc3)[nH]c2c1	-11	44*	0	9
N[C@H](Cc1ccc(F)c(F)c1)c1nc2ccc(-c3cn[nH]c3)cc2c(=O)[nH]1	1	76*	-1	15

Assay outcomes deposited in PubChem BioAssay by The Scripps Research Institute Molecular Screening Center.
